PubChem BioAssay (Tox21)
Inconclusive results are not listed. The source made the active and inactive calls. Calls come from the whole dose curve; as a rule, active = well fitted curve in the direction sought with a large enough effect in the repeat runs; inconclusive = weak or mixed curves; inactive = no such curve, though single readings can be large; an effect the other way counts as inactive or inconclusive.

Columns and labels:
[1] = qHTS RealTime-Glo MT Cell Viability Assay in HepG2 cells - 40 hour (AID 1224870); note: nearly all actives have a fitted effect of over 50% in size
Procedure, shortened: (§1)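 HepG2 cells mixed with RealTime-Glo MT reagents (NanoLuc plus cell-permeant prosubstrate) were seeded at 600 cells/well, incubated 5 h at 37 C/5% CO2, then pinned with compounds in DMSO; nonlytic luminescence tracked viability during 40 h treatment.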

[2] = A CellTox Green Cytotoxicity Assay to monitor cytotoxicity in HEK293 cells - 40 hour (AID 1224871); note: nearly all actives have a fitted effect of over 45% in size
Procedure, shortened: (§2)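 Cytotoxicity was tracked continuously in HEK293 cells by a DNA-binding dye excluded from viable cells. Compounds were transferred in DMSO 5 h after seeding; fluorescence was recorded at intervals up to 40 h.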

[3] = qHTS RealTime-Glo MT Cell Viability Assay in HEK293 cells - 16 hour (AID 1224872); note: top concentration of the series differs between compounds; nearly all actives have a fitted effect of over 50% in size
Procedure, shortened: (§3)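 Tox21 10K qHTS, HEK293, 600 cells/well, RealTime-Glo reagent co-dispensed with cells; 5 h preincubation, compound by pintool, 37 C, luminescence at 0–40 h.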

[4] = qHTS RealTime-Glo MT Cell Viability Assay in HEK293 cells - 40 hour (AID 1224874); details: RealTime-Glo luminescence; max response: active compounds read low; note: nearly all actives have a fitted effect of over 50% in size
Procedure, shortened: (§4)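 Nonlytic bioluminescent viability monitoring. HEK293 at 600 cells/well with reagent; 5 h settle; compound transfer by pintool; plates held at 37 C and read at set time points.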

[5] = A CellTox Green Cytotoxicity Assay to monitor cytotoxicity in HEK293 cells - 24 hour (AID 1224875); note: series mostly up to about 77 µM; nearly all actives have a fitted effect of over 45% in size
Procedure, shortened: as §2

[6] = A CellTox Green Cytotoxicity Assay to monitor cytotoxicity in HepG2 cells - 16 hour (AID 1224876); note: nearly all actives have a fitted effect of over 45% in size; note: potency is the fitted concentration of half-maximal effect
Procedure, shortened: (§5)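 Real-time, homogeneous cytotoxicity readout: dead-cell DNA staining by CellTox Green in HepG2 monolayers, fluorescence measured at timed intervals up to 40 h of continuous compound exposure.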

[7] = qHTS RealTime-Glo MT Cell Viability Assay in HepG2 cells - 32 hour (AID 1224877); note: nearly all actives have a fitted effect of over 55% in size
Procedure, shortened: (§6)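 Cells + NanoLuc/prosubstrate dispensed (600 cells/well) → 5 h at 37 C/5% CO2 → compounds in DMSO transferred → 40 h incubation at 37 C, luminescence read at 0, 8, 16, 24, 32, 40 h.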

[8] = A CellTox Green Cytotoxicity Assay to monitor cytotoxicity in HepG2 cells - 24 hour (AID 1224878); note: nearly all actives have a fitted effect of over 45% in size; note: potency is the fitted concentration of half-maximal effect
Procedure, shortened: as §5

[9] = A CellTox Green Cytotoxicity Assay to monitor cytotoxicity in HepG2 cells - 40 hour (AID 1224879); note: nearly all actives have a fitted effect of over 40% in size; note: potency is the fitted concentration of half-maximal effect
Procedure, shortened: as §5

[10] = A CellTox Green Cytotoxicity Assay to monitor cytotoxicity in HEK293 cells - 32 hour (AID 1224881); note: nearly all actives have a fitted effect of over 40% in size
Procedure, shortened: as §2

[11] = A CellTox Green Cytotoxicity Assay to monitor cytotoxicity in HepG2 cells - 0 hour (AID 1224882); note: nearly all actives have a fitted effect of over 35% in size
Procedure, shortened: as §5

[12] = A CellTox Green Cytotoxicity Assay to monitor cytotoxicity in HepG2 cells - 32 hour (AID 1224883); note: nearly all actives have a fitted effect of over 50% in size; note: potency is the fitted concentration of half-maximal effect
Procedure, shortened: as §5

[13] = A CellTox Green Cytotoxicity Assay to monitor cytotoxicity in HEK293 cells - 8 hour (AID 1224884); note: nearly all actives have a fitted effect of over 35% in size
Procedure, shortened: as §2

[14] = qHTS RealTime-Glo MT Cell Viability Assay in HepG2 cells - 16 hour (AID 1224885); note: nearly all actives have a fitted effect of over 50% in size
Procedure, shortened: as §6

[15] = qHTS RealTime-Glo MT Cell Viability Assay in HEK293 cells - 24 hour (AID 1224886)
Procedure, shortened: as §3

[16] = qHTS RealTime-Glo MT Cell Viability Assay in HEK293 cells - 8 hour (AID 1224887); note: nearly all actives have a fitted effect of over 50% in size; note: potency is the fitted concentration of half-maximal effect
Procedure, shortened: as §4

[17] = A CellTox Green Cytotoxicity Assay to monitor cytotoxicity in HEK293 cells - 16 hour (AID 1224888); note: nearly all actives have a fitted effect of over 35% in size
Procedure, shortened: as §2

[18] = qHTS RealTime-Glo MT Cell Viability Assay in HepG2 cells - 0 hour (AID 1224889); note: nearly all actives have a fitted effect of over 50% in size
Procedure, shortened: as §6

[19] = qHTS RealTime-Glo MT Cell Viability Assay in HEK293 cells - 0 hour (AID 1224880)
Procedure, shortened: as §4

[20] = qHTS RealTime-Glo MT Cell Viability Assay in HepG2 cells - 8 hour (AID 1224873); note: nearly all actives have a fitted effect of over 55% in size
Procedure, shortened: as §1
% is set by controls: 0 for no effect and ±100 for the full control effect.

N=C(N)c1ccc(OCCCOc2ccc(C(=N)N)cc2)cc1
inactive: Potency [1] | Potency [2] | Potency [3] | max response [4] 1.81% | Potency [5] | Potency [6] | Potency [7] | Potency [8] | Potency [9] | Potency [10] | Potency [11] | Potency [12] | Potency [13] | Potency [14] | Potency [15] | Potency [16] | Potency [17] | Potency [18]

O=C(O)CCCl
inactive: Potency [1] | Potency [2] | Potency [3] | max response [4] 13% | Potency [5] | Potency [6] | Potency [7] | Potency [8] | Potency [9] | Potency [10] | Potency [11] | Potency [12] | Potency [13] | Potency [14] | Potency [15] | Potency [16] | Potency [18]

CCOC(=O)c1cccc(N)c1
inactive: Potency [1] | Potency [2] | Potency [3] | max response [4] 3.26% | Potency [5] | Potency [6] | Potency [7] | Potency [8] | Potency [9] | Potency [10] | Potency [11] | Potency [12] | Potency [13] | Potency [14] | Potency [15] | Potency [16] | Potency [17] | Potency [18]

CCO/C([O-])=N/c1c[n+](N2CCOCC2)no1
inactive: Potency [1] | Potency [2] | Potency [3] | max response [4] 5.08% | Potency [5] | Potency [6] | Potency [7] | Potency [8] | Potency [9] | Potency [19] | Potency [12] | Potency [13] | Potency [14] | Potency [15] | Potency [16] | Potency [18]

CCOC(C)(C)C
inactive: Potency [1] | Potency [2] | Potency [3] | max response [4] 7.98% | Potency [6] | Potency [7] | Potency [8] | Potency [9] | Potency [10] | Potency [11] | Potency [12] | Potency [13] | Potency [14] | Potency [15] | Potency [16] | Potency [17] | Potency [18]

Nc1c2c(nc3ccccc13)CCCC2O (stereo not drawn)
inactive: Potency [1] | Potency [2] | Potency [20] | Potency [5] | Potency [6] | Potency [7] | Potency [8] | Potency [9] | Potency [19] | Potency [10] | Potency [11] | Potency [13] | Potency [14] | Potency [15] | Potency [16] | Potency [17] | Potency [18]

CO[C@]12C[C@@H](COC(=O)c3cncc(Br)c3)CN(C)[C@@H]1Cc1cn(C)c3cccc2c13
active: Potency [6] 23.9 µM | Potency [8] 23.9 µM | Potency [9] 23.9 µM | Potency [12] 23.9 µM | Potency [16] 21.3 µM
inactive: Potency [1] | Potency [2] | Potency [20] | max response [4] -5.48% | Potency [5] | Potency [7] | Potency [19] | Potency [13] | Potency [14] | Potency [15]

CCCCC(CC)COC(=O)c1ccccc1O (stereo not drawn)
inactive: Potency [1] | Potency [2] | Potency [20] | max response [4] 0.0024% | Potency [5] | Potency [6] | Potency [7] | Potency [9] | Potency [19] | Potency [10] | Potency [12] | Potency [13] | Potency [14] | Potency [15] | Potency [16] | Potency [17] | Potency [18]

COC(C)(C)CCCC(C)CC=O (stereo not drawn)
inactive: Potency [1] | Potency [2] | max response [4] 3.83% | Potency [5] | Potency [6] | Potency [7] | Potency [9] | Potency [19] | Potency [10] | Potency [11] | Potency [13] | Potency [14] | Potency [15] | Potency [16] | Potency [17] | Potency [18]

CC(=O)N(CC(O)CO)c1c(I)c(C(=O)NCCO)c(I)c(C(=O)NCC(O)CO)c1I (stereo not drawn)
inactive: Potency [1] | Potency [2] | Potency [20] | max response [4] 9.14% | Potency [5] | Potency [6] | Potency [7] | Potency [8] | Potency [9] | Potency [10] | Potency [11] | Potency [13] | Potency [14] | Potency [15] | Potency [16] | Potency [17] | Potency [18]

C=C[Si](OC(=C)C)(OC(=C)C)OC(=C)C
inactive: Potency [1] | Potency [2] | Potency [20] | max response [4] 13.4% | Potency [5] | Potency [7] | Potency [8] | Potency [9] | Potency [19] | Potency [10] | Potency [11] | Potency [12] | Potency [13] | Potency [14] | Potency [15] | Potency [16] | Potency [17] | Potency [18]

C=CCOCC(CC)(CO)COCC=C
inactive: Potency [1] | Potency [2] | Potency [5] | Potency [6] | Potency [7] | Potency [8] | Potency [9] | Potency [19] | Potency [10] | Potency [11] | Potency [13] | Potency [14] | Potency [15] | Potency [16] | Potency [17] | Potency [18]

CN1CCN(c2cc3c(cc2F)c(=O)c(C(=O)O)cn3-c2ccc(F)cc2)CC1
inactive: Potency [1] | Potency [2] | Potency [20] | max response [4] -0.934% | Potency [5] | Potency [6] | Potency [7] | Potency [8] | Potency [9] | Potency [19] | Potency [12] | Potency [13] | Potency [14] | Potency [15] | Potency [16] | Potency [17] | Potency [18]

C1CN(CCOCCN2CCOCC2)CCO1
inactive: Potency [2] | Potency [3] | Potency [20] | max response [4] 4.52% | Potency [5] | Potency [6] | Potency [7] | Potency [8] | Potency [9] | Potency [19] | Potency [10] | Potency [11] | Potency [12] | Potency [13] | Potency [14] | Potency [15] | Potency [16] | Potency [17] | Potency [18]
